# Screening results (PubChem)
# HIV Env fusion – inhibitors of HIV-1 Env-driven cell-cell fusion, primary screen, HeLa-JRFL effector, CEM21 target cells, luciferase | actives 1.1% (n = 360,000) | inhibition, % at 12.3 µM | AID 651610, 2012;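 active = mean replicate inhibition score of at least 50 and every replicate individually at or above 50; inconclusive = only one of the two criteria met; inactive = mean below 50 and not all replicates reaching 50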
# MLL AF4-AF9 inh – inhibitors of AF4 peptide binding to AF9, primary screen, biochemical, AlphaScreen, biotin-AF4 peptide, FLAG-AF9, single point; inhibition, % at 10 µM; Protein AF-9 (Homo sapiens), P42568; actives 0.47% (n = 350,000);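 active = every replicate reaching a set inhibition limit, whatever the replicate mean, cut at about 25% in these data; inconclusive = mean inhibition reaches that limit but some replicates miss it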
# INS-1E GSIS act – GLuc luminescence reporter in INS-1E cells, primary screen for activators of glucose-dependent secretion of insulin; INS-1E GLuc reporter insulin secretion, 2-3 h; activation, % at 16.6 µM; actives 0.61% (n = 370,000);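 active = lowest replicate activation of at least 40%, so every replicate reaches that level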
# PGC1a acetyl inh – inhibitors of PGC1a acetylation signal, primary screen, cell-based, U2OS, AlphaScreen, inhibitor mode | actives 0.17% (n = 350,000) | AID 651687, 2012 | AlphaScreen anti-acetyl-lysine; with virally co-expressed GCN5 acetyltransferase | inhibition, % at 15.6 µM;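 active = every replicate shows inhibition of at least 40%; inconclusive = mean inhibition at least 40% but some replicate below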
# NSD2 inh – NSD2 histone methyltransferase inhibitors, primary screen, biochemical, AlphaScreen, single concentration, set 2; Histone-lysine N-methyltransferase NSD2 (Homo sapiens), O96028; NSD2 peptide methylation, 120 min; inhibition, % at 12.5 µM; actives 0.54% (n = 310,000); in the data active = inhibition above about 50%
# Target sequence (O96028 whole entry, looked up): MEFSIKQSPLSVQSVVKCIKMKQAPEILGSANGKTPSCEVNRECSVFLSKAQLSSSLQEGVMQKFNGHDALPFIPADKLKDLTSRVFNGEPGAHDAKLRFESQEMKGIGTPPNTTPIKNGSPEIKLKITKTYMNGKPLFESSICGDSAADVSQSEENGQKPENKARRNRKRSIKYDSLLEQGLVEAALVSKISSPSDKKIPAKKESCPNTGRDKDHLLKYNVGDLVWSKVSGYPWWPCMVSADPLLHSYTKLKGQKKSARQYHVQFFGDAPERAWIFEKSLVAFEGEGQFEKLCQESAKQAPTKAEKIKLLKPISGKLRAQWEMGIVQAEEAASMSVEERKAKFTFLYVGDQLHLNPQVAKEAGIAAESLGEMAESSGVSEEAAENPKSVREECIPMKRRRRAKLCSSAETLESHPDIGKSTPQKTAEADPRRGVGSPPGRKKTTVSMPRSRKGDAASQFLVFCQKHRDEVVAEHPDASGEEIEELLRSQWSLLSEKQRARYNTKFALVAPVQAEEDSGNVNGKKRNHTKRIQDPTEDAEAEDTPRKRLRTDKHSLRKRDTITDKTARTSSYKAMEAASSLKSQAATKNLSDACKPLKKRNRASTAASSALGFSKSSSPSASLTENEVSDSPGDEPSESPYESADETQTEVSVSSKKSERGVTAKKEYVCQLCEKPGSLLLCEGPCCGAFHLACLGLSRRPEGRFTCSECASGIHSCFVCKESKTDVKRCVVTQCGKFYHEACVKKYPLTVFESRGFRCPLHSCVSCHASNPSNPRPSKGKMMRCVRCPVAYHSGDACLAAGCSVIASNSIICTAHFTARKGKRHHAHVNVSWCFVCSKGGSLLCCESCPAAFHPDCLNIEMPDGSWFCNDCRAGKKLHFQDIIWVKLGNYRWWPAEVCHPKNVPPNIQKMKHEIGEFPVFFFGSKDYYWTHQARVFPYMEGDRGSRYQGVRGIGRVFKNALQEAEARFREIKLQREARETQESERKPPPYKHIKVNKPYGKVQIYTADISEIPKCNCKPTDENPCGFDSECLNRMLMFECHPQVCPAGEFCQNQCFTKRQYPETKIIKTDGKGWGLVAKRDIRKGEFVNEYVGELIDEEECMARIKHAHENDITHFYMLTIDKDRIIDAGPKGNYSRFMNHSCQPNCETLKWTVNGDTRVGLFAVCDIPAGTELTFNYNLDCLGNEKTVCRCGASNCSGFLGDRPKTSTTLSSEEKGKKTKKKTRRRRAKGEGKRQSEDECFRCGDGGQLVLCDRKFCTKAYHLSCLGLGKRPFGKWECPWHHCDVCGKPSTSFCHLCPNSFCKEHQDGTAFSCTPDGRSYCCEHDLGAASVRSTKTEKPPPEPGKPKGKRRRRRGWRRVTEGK
# Numbers stand for hits; i = inactive; ? = inconclusive; nt = no result given; ! = repeats disagree. Only some compounds are listed: those with a hit (about 2.1% of all), similar ones and a draw of the others.
SMILES,HIV Env fusion,MLL AF4-AF9 inh,INS-1E GSIS act,PGC1a acetyl inh,NSD2 inh
CCOC(=O)COc1ccc(S(=O)(=O)NCC2CCCO2)cc1 (stereo not given),nt,?,i,i,i
CCOc1ccccc1CNC(=O)CCCc1cn(C)c2ccccc12,i,48.9,nt,i,nt
COc1ccc(-c2csc(=Nc3ccccc3)n2CCO)cc1,nt,38,i,nt,i
COc1ccc(NC(=O)C2CCCN(c3c4c(nc5ncnn35)CCC4)C2)cc1OC (stereo not given),i,nt,nt,i,i
Cc1ccc(CNC(=O)CCNS(=O)(=O)c2ccc3c(c2)c(=O)n(C)c(=O)n3C)cc1,i,nt,nt,i,i
Cc1ccc(CSC(Nc2ccc(F)cc2)=C(C#N)C#N)cc1,68,i,nt,nt,i
Cc1ccc(S(=O)(=O)CCC(=O)N(CCCN2CCOCC2)c2nc3ccccc3s2)cc1,i,i,i,i,i
Cc1ccc(OCC(=O)Nc2c3c(nn2C(C)(C)C)CS(=O)(=O)C3)cc1,58,i,i,nt,i
Cc1cccc(NC(=O)c2cc3n(n2)C(C(F)(F)F)CC(c2ccc4c(c2)OCO4)N3)c1 (stereo not given),106,nt,i,nt,nt
COc1ccc(OC)c(/C=C/C(=O)OCC(=O)N2C(C)CCCC2C)c1 (stereo not given),92,i,i,i,i
COc1ccc2c3c([nH]c2c1)[C@@H](CO)N(C(=O)Nc1cccc(F)c1)CC31CCN(S(=O)(=O)c2cccc(C)c2)CC1,nt,nt,i,i,nt
COc1ccc(-c2cc(C(=O)N/N=C/c3cc(OC)c(OC)cc3OC)c3ccccc3n2)cc1,i,i,i,45,i
O=[N+]([O-])c1ccc(/C=N\N2CCN(Cc3ccccc3Cl)CC2)cc1,i,i,i,i,i
CCC(OCC(O)CN1CCN(CCN2C(=O)c3cccc4cccc(c34)C2=O)CC1)c1ccccc1 (stereo not given),i,nt,i,nt,i
COc1ccc(NC(=S)N2CCN(CCN=CC3=C(O)CC(c4ccccc4)CC3=O)CC2)cc1 (stereo not given),i,i,nt,nt,i
Cc1noc(C)c1S(=O)(=O)Nc1ccc2c(c1)C(=O)N([C@H](C)CO)C[C@H](C)[C@@H](CN(C)C(=O)Nc1ccc3c(c1)OCO3)OCCCC[C@@H](C)O2,i,i,i,i,nt
COc1ccc(Cn2c(SCc3cc(C)ccc3C)nc3cc(OC)c(OC)cc3c2=N)cc1,i,nt,nt,nt,nt
CN1CCN(c2ccc(CNC(=O)C3(C)Cc4c(-c5ccccc5)ccnc4O3)cc2)CC1 (stereo not given),i,i,44.6,nt,i
CCn1nc(NC(=O)c2ccco2)c2cc3cc(C)ccc3nc21,i,i,i,nt,i
O=C(c1ccc(Cl)cc1)N1CCCCC(Sc2nnc(-c3ccc4c(c3)OCO4)o2)C1=O (stereo not given),59.9,nt,nt,i,nt
CCSc1nnc(CNC(=O)c2ccccc2F)n1-c1ccccc1OC,i,i,i,i,i
COc1ccc(-c2csc(=NCCO)n2-c2ccccc2)cc1,i,33,i,i,i
COc1cc(C(=O)O)ccc1OCc1ccccc1,i,nt,55.4,nt,i
O=C(CN1C(=O)C2C3CC(C(Br)C3Br)C2C1=O)OCC(=O)c1cccc([N+](=O)[O-])c1 (stereo not given),i,i,i,75.8,i
COc1ccc(CNC(=O)c2c(C)oc3c2C(=O)c2ccccc2C3=O)cc1,64,i,nt,i,nt
SMILES,HIV Env fusion,MLL AF4-AF9 inh,INS-1E GSIS act,PGC1a acetyl inh,NSD2 inh
COC(=O)CNc1nc(C2CC2)nc2c1nnn2Cc1ccccc1Cl,i,nt,nt,i,i
CCCCN(C)CCNC(=O)CN1C(=O)CSc2ccc(S(=O)(=O)N3CCCCC3)cc21,i,i,i,nt,i
O=C(N=C1SC2CS(=O)(=O)CC2N1c1ccc(F)c(Cl)c1)C1CC1 (stereo not given),i,i,42,i,i
CCN(CC)CCn1c(=N)n(CCOc2ccccc2)c2ccccc21,56,nt,i,i,i
Cc1nnc(N/N=C/c2cc(C)n(-c3ccc(F)cc3)c2C)n1N,nt,54,nt,nt,i
CC(C)(C)OC(=O)N[C@@H](C(=O)OC(C)(C)C)c1ccc2ccccc2c1,i,nt,i,i,nt
COc1cc(OC)cc(-c2cc3nc(C)c(CCC(=O)O)c(C)n3n2)c1,73,i,nt,i,nt
O=C(Cn1nnc(-c2ccc(CN3CCOCC3)cc2)n1)Nc1nc(-c2ccccc2)cs1,i,nt,nt,i,i
C#CC(=O)N(c1cccc(OC)c1)C(C(=O)NC1CCCC1)c1cccs1 (stereo not given),nt,i,146,93,i
O=C(Cn1c(=O)n(CC2CCCO2)c(=O)c2ccccc21)c1ccc(Cl)c(Cl)c1 (stereo not given),58,nt,nt,i,i
Cc1ccc(-c2nc3c(c(SCC(=O)N4CCCC4)n2)COC(C)(C)C3)cc1,i,i,44,i,i
CCn1c(=N)n(CC(O)COc2ccc(C)cc2)c2ccccc21 (stereo not given),i,i,i,nt,i
COCOCCn1cc(CN2CCS(=O)(=O)N(Cc3ccc(-c4ccc(OC)nc4)cc3)C(C)C2=O)nn1 (stereo not given),i,i,i,i,nt
C[C@H]1CCCCO[C@H](CN(C)Cc2ccncc2)[C@@H](C)CN([C@@H](C)CO)C(=O)c2cc(NS(=O)(=O)c3ccccc3)ccc2O1,i,i,i,72.8!,nt
Cc1ccc(-c2nn(-c3ccccc3)cc2CO)cc1,i,i,i,i,i
COc1ccc(C2c3cc(OC)c(OC)cc3CCN2C(=O)c2ccccc2)cc1OC (stereo not given),i,i,i,i,i
C[C@@H]1CN([C@H](C)CO)C(=O)c2ccccc2-c2ccccc2CO[C@@H]1CN(C)Cc1ccc(Cl)c(Cl)c1,nt,i,i,i,nt
Cc1noc(NS(=O)(=O)c2ccc(NC(=O)Nc3ccc(Cl)c(Cl)c3)cc2)c1C,nt,nt,nt,i,i
O=[N+]([O-])c1cc(S(=O)(=O)N2CCCC2)ccc1N/N=C/c1cccs1,i,nt,47.9,i,i
C[n+]1c2n(c3ccccc31)N=C(c1cc(C(C)(C)C)c(O)c(C(C)(C)C)c1)CS2,?,27,301,i,i
COc1ccc(NC(=O)c2ccc3c(c2)N(C)CCS3)cc1,i,i,i,nt,nt
CCOc1ccc(C2=NNC(c3cccs3)=Nc3ccc(OC)cc32)cc1OCC,i,nt,nt,i,i
CCSc1nnc([C@H](Cc2ccccc2)NC(=O)OC(C)(C)C)o1,i,nt,nt,i,i
O=C(N/N=C/c1ccc2c(c1)OCO2)c1ccc(Cl)cc1Cl,i,i,58,i,i
CCCSc1ccc(-c2nn(-c3ccccc3)cc2/C=C(/C#N)C(=O)NCCCOC)cc1,i,nt,50,i,i
Nc1ncnc2c1ncn2C1OC(C(=O)NC2CC2)C(O)C1O (stereo not given),i,48,i,i,nt
CCCOc1ccc2ccccc2c1/C=N/n1cnnc1,90.9,nt,i,i,nt
O=C(N=C1SC2CS(=O)(=O)CC2N1c1ccc(F)cc1F)C1CC1 (stereo not given),i,i,i,i,i
